APP 5UTR inh: inhibitors of APP translation via 5'UTR reporter, primary screen, APP 5'UTR luciferase, SH-SY5Y cells. SH-SY5Y APP 5'UTR-luciferase reporter, luminescence. inhibition, % at 2 µM. 190,000 compounds, 0.82% hits. AID 1285, 2008;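 active means inhibition above a set limit, derived from the sample mean plus 3 SD, cut at about 45% in these data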
IEC-6 cytotox: cytotoxicity in IEC-6 intestinal epithelial cells, primary screen, cytotoxicity control for KLF5 inhibitor project, cell-based, luminescence. inhibition, % at 5 µM. IEC-6 cytotoxicity, luminescence viability. AID 1825, 2009. 290,000 compounds, 0.78% hits; in the data active means inhibition above about 22%
Ba/F3 V617F tox: reduced viability of JAK2V617F-dependent Ba/F3 cells, primary screen, JAK2V617F inhibitor project, cell-based, Ba/F3 EpoR-JAK2V617F, luminescence. ATP luminescence. inhibition, % at 5.6 µM. 220,000 compounds, 1.1% hits. AID 1446, 2008;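 active means inhibition above the campaign mean plus 3 SD over all tested compounds, cut at about 24% in these data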;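 further: cytokine-independent growth of Ba/F3 cells driven by EpoR plus mutant JAK2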
aSyn 5UTR inh: MLPCN primary screen, SNCA 5' untranslated region; alpha-synuclein 5'UTR reporter, inhibitor activity; inhibition, % (tested at 7.5 µM); 300,000 compounds, 0.82% hits; AID 1813, 2009; in the data active means inhibition above about 60%;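 further: H4 neuroglioblastoma cells stably carrying SNCA 5'UTR luciferase fusion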
BaF3 tox: parental Ba/F3 cell viability inhibition, counter-screen for JAK2V617F inhibitor project, murine pro-B, CellTiter-Glo luminescence; CellTiter-Glo ATP luminescence; inhibition, % at 5.6 µM; 220,000 compounds, 1.1% hits; AID 1486, 2009;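 active means inhibition above a per-campaign cutoff, the mean inhibition of all tested compounds plus 3 SD, cut at about 27% in these data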
KLF5 inhibitor: KLF5 expression inhibitors, primary screen, DLD-1 cells, luminescence; AID 1700, 2009; DLD-1 KLF5 promoter-luciferase reporter; inhibition, % at 5 µM; 290,000 compounds, 0.23% hits;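 active means inhibition above a per-plate limit of that plate's mean compound inhibition plus 3 SD, cut at about 60% in these data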;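 further: higher means less KLF5 promoter-driven luciferase light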
Hits are given with their value; n = inactive; u = inconclusive; x = not tested or not shown. Most compounds without a hit are left out; they make up all but 2.1% or so of the library.

SMILES	APP 5UTR inh	IEC-6 cytotox	Ba/F3 V617F tox	aSyn 5UTR inh	BaF3 tox	KLF5 inhibitor
COc1ccccc1Nc1nc(NCC(C)C)nc(N)c1[N+](=O)[O-]	x	n	n	77	n	n
COc1ccc(-c2csc(NC(=S)NC(=O)c3ccco3)n2)cc1Br	x	n	x	n	x	n
CCN1CCc2c(C#N)c(NCc3ccccc3)nc(N(CC)CC)c2C1	n	n	n	n	50	n
O=C(O)C1C2C=CC(C2)C1C(=O)NCc1cccs1 (centres undefined)	n	n	n	n	n	n
Fc1ccc(NC(=S)N2CCCN(c3ccc(C(F)(F)F)cn3)CC2)c(F)c1	x	n	35	n	33	n
Cc1cccn2c(=O)c3cc(C(=O)NCc4ccco4)c(=N)n(CCc4ccccc4)c3nc12	x	n	n	x	n	n
Cc1ccc(C)c(N(CC(=O)NC2CCCCC2)C(=O)CNC(=O)c2ccco2)c1	x	n	x	n	x	n
CCCCOC(=O)c1ccc(NC(=O)C(=O)CC(=O)c2ccc(OC)cc2)cc1	x	n	x	n	x	n
Cc1cc(S(=O)(=O)N2CCN=C2c2ccccc2)ccc1F	n	n	n	n	n	n
Cc1ccc(-n2c(-c3ccccc3)c[n+]3c2CCC3)cc1	n	n	77	n	68	n
CCOc1ccc(CCNC(=O)Cc2ccc(NC(=O)C3=C(C)OCCS3)cc2)cc1	x	n	x	n	x	n
CC(=O)NCc1nc2ccccc2n1Cc1ccccc1C	n	n	n	n	n	n
CC(=O)O[C@@]12CO[C@@H]1C[C@H](O)[C@@]1(C)C(=O)[C@H](O)C3=C(C)[C@@H](OC(=O)[C@H](O)[C@@H](NC(=O)OC(C)(C)C)c4ccccc4)C[C@](O)([C@@H](OC(=O)c4ccccc4)[C@H]21)C3(C)C	x	87	73	72	62	68
Cc1ccn2cc(-c3ccc(Br)cc3)nc2c1	x	n	n	63	n	n
O=C(COc1ccccc1-c1ccccc1)N/N=C/c1ccc2ccccc2c1	96	n	n	n	n	n
CCc1ccc(N(CC(=O)NC2CCCCC2)C(=O)CCC(=O)Nc2ccccn2)cc1	x	n	x	n	x	n
O=C(c1nnsc1S(=O)c1ccc(Cl)cc1)N1CCOCC1 (centres undefined)	48	n	90	n	40	n
Cc1cc2c(cc1C)C(c1cc(Br)ccc1F)CC(=O)N2 (centres undefined)	n	n	n	65	n	n
CCc1cc(=O)oc2cc3occ(C)c3cc12	n	n	n	n	n	n
COc1ccc(OCC(=O)N2CCCC(CO)(CCOc3ccccc3)C2)cc1 (centres undefined)	x	n	x	n	x	n
CN1c2ccccc2N(C)C1c1ccc2c(c1)OCO2	n	n	71	n	61	n
Cc1cc2nc(/N=C(\N)NC(=O)C(C)C)nc(C)c2cc1C	x	n	n	n	30	n
Cc1cc(S(=O)(=O)c2ccc([N+](=O)[O-])cn2)ccc1Br	x	x	x	n	x	x
COc1cc2c(cc1O)CC[n+]1cc3c(OC)c(OC)ccc3cc1-2	n	n	n	n	45	n
Cc1cnc(NC(=O)c2ccc(OCC3CCCO3)cc2)s1 (centres undefined)	n	n	n	79	n	n
SMILES	APP 5UTR inh	IEC-6 cytotox	Ba/F3 V617F tox	aSyn 5UTR inh	BaF3 tox	KLF5 inhibitor
Cc1ccc(C(=O)NC(=S)Nc2ccc(-c3cc4ccccc4oc3=O)cc2)c(C)c1	x	n	n	88	n	n
O=[N+]([O-])c1ccc(C[n+]2cc(-c3ccc(Cl)c(Cl)c3)n3c2CCCCC3)cc1	x	n	n	n	n	n
CC(C)c1ccc(-c2nnn(CCC(=O)O)n2)cc1	82	n	n	118	n	n
O=C1OCCN1c1c(-c2ccccc2)c(-c2cccs2)nc2c(-c3ccccc3)cccc12	x	n	x	n	x	n
CCOc1ccc(C(=O)Nc2ccc3nc(N4CCN(CC)CC4)cc(C)c3c2)cc1	x	n	x	67	x	n
COc1cc2c(cc1OC)CN(C(=O)COc1ccccc1[N+](=O)[O-])CC2	x	n	x	n	x	n
COc1cc2c(cc1OC)C(c1ccccc1)=NCC2	n	n	n	n	n	n
COc1ccc(CC(NC(C)=O)C(=O)NC2CCN(C(=O)Nc3ccccc3C)CC2)cc1OC (centres undefined)	x	n	x	n	x	n
O=C(Nc1cccs1)Nc1c(F)c(F)c(F)c(F)c1F	n	n	43	n	52	n
Cn1c(=NC(=O)CCl)sc2ccccc21	n	n	n	n	n	n
CCC(=O)N/C(N)=N/c1nc(C)c2cc(C)c(C)cc2n1	x	n	38	n	53	n
Cc1cc(=O)n(-c2ccc(O)cc2)[nH]1	n	n	51	n	60	n
Cc1ccccc1C(=O)N1CCN(c2ccc(NC(=O)c3ccc4c(c3)OCO4)cc2)CC1	n	36	67	u	67	n
Cc1cc(N)n2ncc(-c3ccc(F)cc3)c2n1	n	n	n	n	n	n
Cc1ccc2nc(NC(=O)c3ccc(-c4nc5ccccc5s4)s3)sc2c1	n	n	n	x	n	n
Cc1ccc(NC(=S)/N=C(\N)Nc2nc(C)c3cc(C)c(C)cc3n2)cc1C	n	n	n	n	38	n
COc1ccc(OCCOC(=O)CNS(=O)(=O)c2ccc(SC)c([N+](=O)[O-])c2)cc1	x	x	x	n	x	x
COc1ccc(COc2cc(-c3cccc(OC)c3)nc3ccc(NC(=O)c4ccc(OC)cc4)cc23)cc1	56	n	78	n	53	n
OCCc1c[nH]c2ccc(C(F)(F)F)cc12	x	n	x	n	x	n
COC(=O)c1cc(COc2ccc3ccc(=O)oc3c2)c(C)o1	n	n	n	n	94	n
Cc1ccc(C(C)C)c(OCc2ccc(C(=O)N/N=C/c3ccc(O)c(O)c3)cc2)c1	50	n	39	n	78	n
COc1ccc(-n2c(-c3ccccc3)cc3c2CCCC3=O)cc1	n	n	n	n	n	n
Cc1cc(OCCCC(=O)Nc2cccc(-n3cnnn3)c2)ccc1Cl	x	n	x	n	x	n
CCCn1c(/C=N/Nc2nc3ccccc3[nH]2)nc2ccccc21	74	n	n	x	n	n
CCOC(=O)Cc1nnc(NC(=O)c2ccccc2OC)s1	n	n	n	n	n	n
CC(NC(=O)CCc1nnc(-c2ccc(-c3ccccc3)cc2)o1)c1nccs1 (centres undefined)	n	n	n	89	n	n
C=CCn1cc(/C=N/Nc2nc3ccccc3[nH]2)c2ccccc21	n	23	n	n	n	n
O=C(Cc1cccc2ccccc12)Nc1ccc(-c2cc3ccccc3oc2=O)cc1	n	n	n	65	n	n
N=c1c2c(n(Cc3cccc(Cl)c3)c3c1CCC3)CCCC2	n	n	72	u	61	n

Source: PubChem BioAssay (several laboratories)
